High-throughput results from PubChem.
Calb FLC: C. albicans growth inhibition with fluconazole, primary screen, CaCi-2 strain, Alamar Blue fluorescence | growth inhibition, % (no concentration beside the values) | AID 1979, 2009 | hit rate 0.57% among 300,000 | C. albicans CaCi-2 (fluconazole-resistant clinical isolate) + fluconazole, 48 h;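 active = growth inhibition above about 58% in most replicates, limit read from the data, passing the limit was not always enough; inconclusive = exactly half the replicates above a set limit; inactive = most replicates below a set limit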;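 note: all wells also contain fluconazole at 8 µg/ml as a sub-toxic cotreatment; 0% = median of DMSO wells and 100% = median of geldanamycin control wells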
PP1 inh: PP1-alpha phosphatase inhibitors, primary screen, counter-screen for PP5 inhibitor project, biochemical, fluorescence, OMFP substrate, single point; Serine/threonine-protein phosphatase PP1-alpha catalytic subunit (Homo sapiens), P62136; purified PP1alpha; inhibition, % at 6.7 µM; hit rate 0.9% among 320,000; AID 2235, 2010;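 active = inhibition above the mean inhibition of all tested compounds plus 3 SD, computed separately for each screening campaign, cut at about 15% in these data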
CSC inhib: cancer stem cell viability inhibitors, primary screen, luminescence | hit rate 1.1% among 300,000 | AID 2717, 2010 | cancer stem cell-like cells viability | inhibition, % at 7.5 µM; in the data active = inhibition above about 75%; inconclusive = no clear call, values can overlap the other calls; tested in HMLE shEcad cells
PP5 inh: PP5 phosphatase inhibitors, primary screen, biochemical, fluorescence; purified PP5c, OMFP substrate fluorescence; inhibition, % at 6.7 µM; hit rate 0.18% among 320,000; AID 1987, 2009;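 active = inhibition above the campaign's mean inhibition across all tested compounds plus 3 SD, cut at about 9.5% in these data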;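 note: 0% = DMSO only and 100% = 100 µM cantharidin control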
ALR H2O2 inh: inhibitors of human ALR sulfhydryl oxidase, primary screen, biochemical, H2O2 detection, HRP-luminol luminescence, single point. purified ALR, DTT oxidation. inhibition, % (test concentration not listed). hit rate 3.8% among 290,000;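 active = mean replicate inhibition above about 79%, with every replicate also reaching it, limit read from the data; inconclusive = only one of the two criteria met; inactive = mean below limit and not every replicate reaching it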
Target sequence (P55789 whole entry, looked up): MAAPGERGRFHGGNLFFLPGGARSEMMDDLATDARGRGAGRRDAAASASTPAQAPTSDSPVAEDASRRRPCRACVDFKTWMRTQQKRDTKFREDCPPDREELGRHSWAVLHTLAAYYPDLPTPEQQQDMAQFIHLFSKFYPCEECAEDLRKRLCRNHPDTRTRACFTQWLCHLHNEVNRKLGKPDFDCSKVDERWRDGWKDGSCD
Active calls of the source: *. Sampled rows, rich in hits. Any-hit rate of the full collection: about 5.4%.

COc1ccc(C(=O)Nc2ccccc2C(=O)Nc2ccc(C(=O)O)cc2)cc1 was read as Calb FLC 15.5, PP1 inh 0.4, CSC inhib -9.7, PP5 inh 2.3 and ALR H2O2 inh 28.1.
Screening CCC(=O)N1CCc2cc(S(=O)(=O)CCC(=O)Nc3cccc(F)c3)ccc21 returned Calb FLC -0.3, PP1 inh 0.2, CSC inhib 17.8, PP5 inh 0.6 and ALR H2O2 inh 97.9*.
Cc1[nH]n(-c2ccccc2)c(=O)c1C(C[N+](=O)[O-])c1ccc(Br)cc1 (centres undefined) was read as Calb FLC -5.1, PP1 inh 1.0, CSC inhib 34.7, PP5 inh 2.4 and ALR H2O2 inh 41.1.
Screening O=C(CSc1nc2ccccc2[nH]1)N=Nc1c(O)[nH]c2ccccc12 returned Calb FLC -5.4, PP1 inh -6.1, CSC inhib -0.3, PP5 inh -0.1 and ALR H2O2 inh 96.5*.
CCc1ccc(OCC(=O)NNC(=S)NC(=O)C2CCCCC2)c(Br)c1 was read as Calb FLC 83.7*, PP1 inh 2.5, CSC inhib 6.9, PP5 inh -2.1 and ALR H2O2 inh 2.6.
For C/C(=N/NC(=O)CSc1nc2ccccc2n1C)c1ccco1 the results were Calb FLC 2.5, PP1 inh 1.2, CSC inhib -0.6, PP5 inh 2.7 and ALR H2O2 inh -1.0.
For CCCCCC(=O)Nc1ccc2ccccc2c1 the results were Calb FLC 23.2, PP1 inh 1.6, CSC inhib -2.8 and PP5 inh 3.2.
Screening COc1ccc(NC(=O)CSc2nncs2)cc1S(N)(=O)=O returned Calb FLC -4.1, PP1 inh -7.5, CSC inhib -22.7, PP5 inh -0.1 and ALR H2O2 inh -2.8.
O=C(C[n+]1cc(-c2ccccc2)n2c1CCCCC2)c1ccc(Cl)cc1 was read as Calb FLC inconclusive, PP1 inh -2.8, CSC inhib 3.2, PP5 inh 1.3 and ALR H2O2 inh -26.0.
C=CCc1c(C)c(C#N)c2nc3ccccc3n2c1NCCN(C)C was read as Calb FLC 91.2*, PP1 inh -2.2, CSC inhib 4.7, PP5 inh -1.5 and ALR H2O2 inh 15.1.
O=c1c2ccccc2nc(/C=C/c2ccc([N+](=O)[O-])o2)n1CCCO was read as Calb FLC 108.1*, PP1 inh -1.8, CSC inhib 14.2, PP5 inh 2.6 and ALR H2O2 inh -3.4.
COc1cc(OC)cc(C(=O)Nn2c(C)nc3ccccc3c2=O)c1 was read as Calb FLC -20.3, PP1 inh 4.6, CSC inhib 5.5, PP5 inh 4.4 and ALR H2O2 inh 0.4.
For CC1CN(C(=O)C(C)Sc2nc3ccccc3s2)CC(C)O1 (centres undefined) the results were Calb FLC -1.9, PP1 inh 1.8, CSC inhib 1.0, PP5 inh 0.6 and ALR H2O2 inh 98.7*.
`C/C(=N\NC(=O)Cc1c(F)cccc1Cl)c1cccnc1` gave Calb FLC -4.4, CSC inhib -2.1 and ALR H2O2 inh -20.7.
For COc1ccccc1CNc1ccc(C(=O)O)cc1 the results were Calb FLC -7.9, PP1 inh 0.6, CSC inhib 9.9, PP5 inh 0.3 and ALR H2O2 inh -5.4.
For Nc1ccc2nc(SCc3cccc(F)c3)sc2c1 the results were Calb FLC -4.8, PP1 inh 1.2, CSC inhib -7.1, PP5 inh 1.5 and ALR H2O2 inh 98.9*.
Screening Cc1ccc(C(=O)N2CCN(Cc3ccc4c(c3)OCO4)CC2)cc1C returned Calb FLC -61.2, PP1 inh 0.0, CSC inhib -8.0, PP5 inh 1.1 and ALR H2O2 inh -11.9.
`Cc1ccc(S(=O)(=O)c2c(C)nn(C(C)(C)C)c2OC(=O)c2ccc(Br)o2)cc1` gave Calb FLC 86.5*, PP1 inh -0.7, CSC inhib 91.3* and PP5 inh 1.9.
COc1cc([C@@H]2c3cc4c(cc3[C@H](O)[C@H]3COC(=O)[C@H]23)OCO4)cc(OC)c1OC was read as PP1 inh -1.9, CSC inhib 59.0 and PP5 inh -1.7.
